Screen size: about 5,500 compounds; about 2,000 (36%) were called active. Roughly 18% stayed inconclusive and do not appear here. Some of the results follow. Unmarked numbers belong to inactive results. Cut-off read from the data, not from the text of the source: active = normalized growth mostly below about 0.91 (no sharp cut-off); inconclusive = no clear call, values can overlap the other calls; inactive = mostly above about 0.92.
Experiment: chemical genetic growth profiling, strain panel (AID 1159580);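 note: tested at 20 µM; growth read once vehicle control cultures reached saturation at 30 °C; 1 = growth at the plate median or of vehicle wells; lower values mean less growth of the strain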
Settings: growth OD

In the case of `COc1cc(O)c2c(=O)c(O)c(-c3ccc(O)c(O)c3)oc2c1`, the normalized growth (S. cerevisiae deletion strains, locus YJR075W, strain HOC1, stronger effect = lower value) is reported as 0.987, the normalized growth (S. cerevisiae deletion strains, locus YKL009W, strain mrt4, stronger effect = lower value) is reported as 1.02 and the normalized growth (S. cerevisiae deletion strains, locus YKL068W, stronger effect = lower value) is reported as 1. The normalized growth (S. cerevisiae deletion strains, locus YKL085W, strain MDH1 (second series), stronger effect = lower value) was 0.994, the normalized growth (S. cerevisiae deletion strains, locus YKL085W, strain MDH1, stronger effect = lower value) was 0.994 and the normalized growth (S. cerevisiae deletion strains, locus YKL160W, strain elf1, stronger effect = lower value) was 0.84 (active). For the same compound, the normalized growth (S. cerevisiae deletion strains, locus YKL190W, strain CNB1, stronger effect = lower value) was 0.997, the normalized growth (S. cerevisiae deletion strains, locus YKR001C, strain vps1, stronger effect = lower value) was 0.996 and the normalized growth (S. cerevisiae deletion strains, locus YKR026C, strain gcn3, stronger effect = lower value) was 0.945. For the same compound, the normalized growth (S. cerevisiae deletion strains, locus YKR091W, strain srl3, stronger effect = lower value) was 0.961, the normalized growth (S. cerevisiae deletion strains, locus YLL001W, strain dnm1, stronger effect = lower value) was 0.782 (active) and the normalized growth (S. cerevisiae deletion strains, locus YLL026W, stronger effect = lower value) was 0.934. For the same compound, the normalized growth (S. cerevisiae deletion strains, locus YLL041C, strain sdh2, stronger effect = lower value) was 0.928, the normalized growth (S. cerevisiae deletion strains, locus YLR027C, strain aat2, stronger effect = lower value) was 0.843 (active) and the normalized growth (S. cerevisiae deletion strains, locus YLR039C, strain RIC1, stronger effect = lower value) was 0.785. The normalized growth (S. cerevisiae deletion strains, locus YLR058C, strain SHM2, stronger effect = lower value) was 0.827 (active), the normalized growth (S. cerevisiae deletion strains, locus YLR102C, strain apc9, stronger effect = lower value) was 1.02 and the normalized growth (S. cerevisiae deletion strains, locus YLR221C, strain rsa3, stronger effect = lower value) was 0.779 (active). The normalized growth (S. cerevisiae deletion strains, locus YLR258W, strain gsy2, stronger effect = lower value) was 0.854 (active), the normalized growth (S. cerevisiae deletion strains, locus YLR262C, strain YPT6 (second series), stronger effect = lower value) was 0.565 (active) and the normalized growth (S. cerevisiae deletion strains, locus YLR262C, strain YPT6, stronger effect = lower value) was 0.91. For the same compound, the normalized growth (S. cerevisiae deletion strains, locus YLR268W, strain sec22, stronger effect = lower value) was 0.968, the normalized growth (S. cerevisiae deletion strains, locus YLR320W, strain mms22, stronger effect = lower value) was 0.758 (active) and the normalized growth (S. cerevisiae deletion strains, locus YLR330W, strain CHS5, stronger effect = lower value) was 0.99. For the same compound, the normalized growth (S. cerevisiae deletion strains, locus YLR342W, strain FKS1 (second series), stronger effect = lower value) was 0.898, the normalized growth (S. cerevisiae deletion strains, locus YLR342W, strain FKS1, stronger effect = lower value) was 0.643 (active) and the normalized growth (S. cerevisiae deletion strains, locus YLR357W, strain rsc2, stronger effect = lower value) was 0.678 (active). For the same compound, the normalized growth (S. cerevisiae deletion strains, locus YLR370C, strain arc18, stronger effect = lower value) was 0.813 (active), the normalized growth (S. cerevisiae deletion strains, locus YLR371W, strain rom2, stronger effect = lower value) was 0.962 and the normalized growth (S. cerevisiae deletion strains, locus YLR384C, strain iki3, stronger effect = lower value) was 0.936. For the same compound, the normalized growth (S. cerevisiae deletion strains, locus YLR418C, strain cdc73, stronger effect = lower value) was 0.957, the normalized growth (S. cerevisiae deletion strains, locus YML016C, strain PPZ1, stronger effect = lower value) was 0.915 (active) and the normalized growth (S. cerevisiae deletion strains, locus YML032C, strain rad52, stronger effect = lower value) was 1.02. The normalized growth (S. cerevisiae deletion strains, locus YML120C, strain ndi1, stronger effect = lower value) was 0.879 (active), the normalized growth (S. cerevisiae deletion strains, locus YML124C, strain tub3, stronger effect = lower value) was 1.02 and the normalized growth (S. cerevisiae deletion strains, locus YMR058W, strain fet3, stronger effect = lower value) was 0.247 (active). The normalized growth (S. cerevisiae deletion strains, locus YMR078C, strain ctf18, stronger effect = lower value) was 1.02, the normalized growth (S. cerevisiae deletion strains, locus YMR125W, strain sto1, stronger effect = lower value) was 1 and the normalized growth (S. cerevisiae deletion strains, locus YMR129W, stronger effect = lower value) was 0.927. The normalized growth (S. cerevisiae deletion strains, locus YMR205C, strain PFK2, stronger effect = lower value) was 0.658 (active), the normalized growth (S. cerevisiae deletion strains, locus YMR223W, strain ubp8, stronger effect = lower value) was 1 and the normalized growth (S. cerevisiae deletion strains, locus YMR231W, strain pep5, stronger effect = lower value) was 0.874 (active). It also gave a normalized growth (S. cerevisiae deletion strains, locus YMR307W, strain GAS1, stronger effect = lower value) of 0.768, a normalized growth (S. cerevisiae deletion strains, locus YNL067W, strain RPL9B, stronger effect = lower value) of 0.953 and a normalized growth (S. cerevisiae deletion strains, locus YNL071W, strain lat1, stronger effect = lower value) of 0.919. The normalized growth (S. cerevisiae deletion strains, locus YNL128W, strain TEP1, stronger effect = lower value) was 0.935, the normalized growth (S. cerevisiae deletion strains, locus YNL209W, strain ssb2, stronger effect = lower value) was 0.452 (active) and the normalized growth (S. cerevisiae deletion strains, locus YNL233W, strain BNI4, stronger effect = lower value) was 0.894. For the same compound, the normalized growth (S. cerevisiae deletion strains, locus YNL248C, strain rpa49, stronger effect = lower value) was 0.889, the normalized growth (S. cerevisiae deletion strains, locus YNL250W, strain rad50, stronger effect = lower value) was 0.986 and the normalized growth (S. cerevisiae deletion strains, locus YNL271C, strain bni1, stronger effect = lower value) was 0.998. It also gave a normalized growth (S. cerevisiae deletion strains, locus YNL298W, strain CLA4, stronger effect = lower value) of 1.01, a normalized growth (S. cerevisiae deletion strains, locus YNL307C, strain MCK1, stronger effect = lower value) of 1.02 and a normalized growth (S. cerevisiae deletion strains, locus YNL322C, strain KRE1 (second series), stronger effect = lower value) of 0.967. For the same compound, the normalized growth (S. cerevisiae deletion strains, locus YNL322C, strain KRE1, stronger effect = lower value) was 0.952, the normalized growth (S. cerevisiae deletion strains, locus YNR049C, strain mso1, stronger effect = lower value) was 0.947 and the normalized growth (S. cerevisiae deletion strains, locus YNR052C, strain pop2, stronger effect = lower value) was 0.991. The normalized growth (S. cerevisiae deletion strains, locus YOL006C, strain TOP1, stronger effect = lower value) was 0.624, the normalized growth (S. cerevisiae deletion strains, locus YOL012C, strain htz1) was 0.669 and the normalized growth (S. cerevisiae deletion strains, locus YOL147C, strain pex11, stronger effect = lower value) was 1.01. For the same compound, the normalized growth (S. cerevisiae deletion strains, locus YOR001W, strain rrp6, stronger effect = lower value) was 0.845 (active), the normalized growth (S. cerevisiae deletion strains, locus YOR061W, strain CKA2, stronger effect = lower value) was 0.934 and the normalized growth (S. cerevisiae deletion strains, locus YOR069W, strain VPS5, stronger effect = lower value) was 0.966. For the same compound, the normalized growth (S. cerevisiae deletion strains, locus YOR070C, strain gyp1, stronger effect = lower value) was 0.878 (active), the normalized growth (S. cerevisiae deletion strains, locus YOR080W, strain dia2, stronger effect = lower value) was 0.813 (active) and the normalized growth (S. cerevisiae deletion strains, locus YOR083W, strain WHI5, stronger effect = lower value) was 0.749 (active). For the same compound, the normalized growth (S. cerevisiae deletion strains, locus YOR106W, strain vam3, stronger effect = lower value) was 0.407 (active), the normalized growth (S. cerevisiae deletion strains, locus YOR136W, strain idh2, stronger effect = lower value) was 1.01 and the normalized growth (S. cerevisiae deletion strains, locus YOR144C, strain elg1, stronger effect = lower value) was 1.02. For the same compound, the normalized growth (S. cerevisiae deletion strains, locus YOR184W, strain ser1, stronger effect = lower value) was 0.993, the normalized growth (S. cerevisiae deletion strains, locus YOR265W, strain rbl2, stronger effect = lower value) was 0.883 (active) and the normalized growth (S. cerevisiae deletion strains, locus YOR270C, strain vph1, stronger effect = lower value) was 0.484 (active). The normalized growth (S. cerevisiae deletion strains, locus YOR290C, strain snf2, stronger effect = lower value) was 0.701 (active), the normalized growth (S. cerevisiae deletion strains, locus YOR316C, strain cot1, stronger effect = lower value) was 1.05 and the normalized growth (S. cerevisiae deletion strains, locus YPL051W, strain arl3, stronger effect = lower value) was 0.521 (active). The normalized growth (S. cerevisiae deletion strains, locus YPL078C, strain atp4, stronger effect = lower value) was 0.796 (active), the normalized growth (S. cerevisiae deletion strains, locus YPL106C, strain sse1, stronger effect = lower value) was 0.77 (active) and the normalized growth (S. cerevisiae deletion strains, locus YPL240C, strain hsp82, stronger effect = lower value) was 0.83 (active). It also gave a normalized growth (S. cerevisiae deletion strains, locus YPL241C, strain CIN2, stronger effect = lower value) of 0.989, a normalized growth (S. cerevisiae deletion strains, locus YPR119W, strain clb2, stronger effect = lower value) of 1.03 and a normalized growth (S. cerevisiae deletion strains, locus YPR141C, strain kar3, stronger effect = lower value) of 0.997. It also gave a normalized growth (S. cerevisiae deletion strains, locus YPR163C, strain tif3, stronger effect = lower value) of 1.01, a normalized growth (S. cerevisiae deletion strains, locus YPR167C, strain met16, stronger effect = lower value) of 1 and a normalized growth (S. cerevisiae deletion strains, strain wtn01, stronger effect = lower value) of 0.996. For the same compound, the normalized growth (S. cerevisiae strains, strain wild type, stronger effect = lower value) was 0.929.

Source: PubChem BioAssay AID1159580 (chemical genetic matrix, 2015)
